Bioassay records (PubChem BioAssay)
Most compounds without a hit are left out; they make up all but 12% or so of the library.
JMJD2A Tudor = qHTS Assay for Inhibitors of JMJD2A-Tudor Domain; Lysine-specific demethylase 4A (Homo sapiens), O75164; AlphaScreen JMJD2A-Tudor / H3K4me3 peptide binding; Potency, µM (doses to about 114 µM), for the others: top-dose activity change, negative = inhibition, usual class: inhibitors; actives 4.4% (n = 390,000); further: on the % scale 0 is the no-effect control and ±100 the full control effect; nearly all actives have a fitted effect of over 50% in size
BAZ2B block = qHTS Assay for Inhibitors of BAZ2B; Bromodomain adjacent to zinc finger domain protein 2B (Homo sapiens), Q9UIF8; AlphaScreen BAZ2B-H3K14Ac peptide displacement; Potency, µM (top dose mostly 114 µM), for the others: at the highest dose activity change, negative = inhibition, most hits filed as inhibitors; actives 4.4% (n = 360,000); AID 504333, 2011; further: on the % scale 0 is the no-effect control and ±100 the full control effect; nearly all actives have a fitted effect of over 60% in size
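Inhibition is scored as reduced AlphaScreen emission. The BAZ2B/b-H3(5-23)K14Ac complex (50 nM each) in PBS pH 7.4, 0.01% Tween-20 meets compound (up to 110 uM) for 30 min at RT before bead addition.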
Sfp inh = qHTS Assay for Inhibitors of Bacillus subtilis Sfp phosphopantetheinyl transferase (PPTase); actives 3.5% (n = 310,000); 4'-phosphopantetheinyl transferase ffp (Bacillus subtilis), Q9F4F7; Biochemical Sfp PPTase activity, qHTS; Potency, µM, for inactives: largest response in the series, negative = inhibition, actives largely listed as inhibitors;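 further: the enzyme is Sfp with the accession as filed and its product quenches rhodamine fluorescence; 0% = enzyme reaction without inhibitor and -100% = no enzyme wells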
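Step 1, compound plus 15 nM Sfp-PPTase, 15 min, room temperature. Step 2, add rhodamine-CoA (5 uM) and BHQ-2-YbbR (12.5 uM). Step 3, read 525/598 nm fluorescence at 0 and 30 min.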
G9a block = qHTS Assay for Inhibitors of Histone Lysine Methyltransferase G9a; Histone-lysine N-methyltransferase EHMT2 (Homo sapiens), Q96KQ7; AID 504332, 2011; G9a H3K9 monomethylation, AlphaScreen, 2 h; actives 8.8% (n = 350,000); Potency, µM (highest dose often 102 µM), for the others: top-dose activity, negative = inhibition, most hits filed as inhibitors; further: on the % scale 0 is the no-effect control and ±100 the full control effect; nearly all actives have a fitted effect of over 75% in size
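Using a bead-based AlphaScreen, monomethylated H3K9 product from 2 h room-temperature reactions (G9a 20 nM, peptide 500 nM, SAM 20 uM) was detected with 0.5 ug/mL rabbit anti-H3K9me1 antibody.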
L3MBTL1 inh = qHTS Assay for the Inhibitors of L3MBTL1 | Lethal(3)malignant brain tumor-like protein 1 (Homo sapiens), Q9Y468 | AlphaScreen L3MBTL1–H3K9me1 peptide binding | Potency, µM (top dose mostly 57.1 µM), for inactives: top-dose activity, negative = inhibition, hits mostly inhibitors | actives 0.66% (n = 230,000) | AID 485360, 2010; further: on the % scale 0 is the no-effect control and ±100 the full control effect; nearly all actives have a fitted effect of over 60% in size
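Read-out is AlphaScreen signal from streptavidin donor and nickel chelate acceptor beads (10 ug/mL final each) bridging L3MBTL1 (50 nM) and biotinylated K9-monomethylated H3(1-15) peptide (75 nM), after 30 min compound exposure at room temperature.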
HP1b chromo inh = HTS for Inhibitors of HP1-beta Chromodomain Interactions with Methylated Histone Tails. AlphaScreen HP1-beta / biotin-H3K9me3 peptide binding. Potency, µM (doses to about 114 µM), for the others: at the highest dose activity change, negative = inhibition, hits mostly inhibitors. actives 0.56% (n = 390,000); further: nearly all actives have a fitted effect of over 70% in size
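Compound inhibition of the preformed complex between 50 nM HP1-beta and 50 nM biotinylated H3K9me3 peptide was read by AlphaScreen. Buffer was PBS pH 7.4 with 0.01% Tween-20. Incubations ran 30 min at room temperature, with 10 ug/mL donor/acceptor beads.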
Numbers without * were called inactive; u = inconclusive; x = no result given; [ ] = remark or other dose. The call rests on the fitted dose curve; in most records, active means well fitted curve in the direction sought with a large enough effect; inconclusive means small, poorly fitted or top-dose-only effect, or another doubt; inactive means no such curve, though single readings can be large; an effect the other way counts as inactive or inconclusive. Potency means the concentration at half of the fitted maximal effect.

SMILES	JMJD2A Tudor	BAZ2B block	Sfp inh	G9a block	L3MBTL1 inh	HP1b chromo inh
CCCN(CCC)c1nc2ccccc2nc1C(C#N)C(=O)OCCOC (stereo not drawn)	-10%	-31%	-15%	-24%[59 µM]	x	9%
CCN(CC)c1ccc(/C=N/NC(=S)NCc2ccccc2)c(O)c1	-26%	22µM*	14%	-13%[59 µM]	-27%	-9%
CC(C)(C)c1ccc(C2/C(=C(\O)c3ccc4c(c3)OCCO4)C(=O)C(=O)N2CCCN2CCOCC2)cc1 (stereo not drawn)	-15%	-12%	16%	10%	x	60%
CCc1ccc(S(=O)(=O)c2nnn3c2nc(NC2CCCCCC2)c2sccc23)cc1	-11%	-4%	x	10%[59 µM]	x	36%
COc1ccc(-n2c(Cc3cccn3C)nnc2SCC(=O)Nc2ccccc2OC)cc1	-34%	u	9%	45µM*	-14%	18%
C=CCOn1c(=O)c(-c2ccc(OC)c(OC)c2)[n+]([O-])c2ccccc21	89µM*	-38%	56µM*	8.9µM*	x	-23%
CCN(CC)c1ccc(NC(=O)c2ccco2)cc1	u	-34%	-7%	35µM*	-7%	-1%
C#CCOCCOCCOCCNc1nc(N2CCN(C(=O)[C@H]([C@@H](C)CC)n3cc([C@@H](N)CO)nn3)CC2)nc(N2CCN(C(=O)[C@H]([C@@H](C)CC)n3cc([C@@H](N)CO)nn3)CC2)n1	x	22µM*	-16%	-4%[12.7 µM]	x	x
O=C(/C=C/c1cccc2ccccc12)c1ccncc1	u	u	25µM*	u	-15%	-20%
Cn1c(O)c(N=Nc2ccccc2)c2ccccc21	-11%	-8%	50µM*	22µM*	x	1%
CCOC(=O)c1c(C)oc2c1C(=O)c1ccccc1C2=O	-28%	u	u	13µM*	-10%	-3%
Cc1cccc(C)c1NC(=S)NC(C)(C)CO	-3%	18%	10%	u	-4%	86%
CCOC(=O)c1cc(NC(=O)c2ccccc2)c(=O)oc1C(F)(F)F	-7%	-3%	-8%	u	-16%	33%
COc1ccc(NC(=S)NC(=O)c2cc3ccccc3o2)c(OC)c1	-2%	-4%	-10%	10µM*	x	23%
CCCN1C(=O)S/C(=C/c2ccc(N3CCOCC3)o2)C1=O	-20%	u	1.3µM*	-111%[12.7 µM]	17%	20%
CCOC(=O)c1c(NC(C)=O)sc2c(O)c(CN3CCN(CC)CC3)ccc12	u	u	5%	25µM*	-7%	-6%
COc1cc(C)ccc1OCCCCNCc1ccccc1	18µM*	u	-12%	x	-2%	-34%
CCCSc1nnc2c(n1)OC(CC)N(C(C)=O)c1ccccc1-2 (stereo not drawn)	1%	-1%	x	-43%[59 µM]	x	23%
CC(=O)Nc1ccc(NC(=O)C(C)N2CCN(S(=O)(=O)c3ccc(C)cc3)CC2)cc1 (stereo not drawn)	-5%	-11%	3%	10%	4%	16%
Cc1ccc(N(CC(=O)N2CCN(c3cc(C)ccc3C)CC2)S(=O)(=O)c2c(C)nn(C)c2C)cc1	u	x	x	u	x	6%
CCc1oc(C(=O)OC)cc1CSC(=N)N	-15%	-6%	12%	50µM*	0%	12%
CCOc1cc(/C=N/NC(=O)COc2nc(C)cc(COC)c2C#N)ccc1O	-13%	-2%	23%	-4%	-5%	32%
CCOCc1nnc(NC(=O)c2c(-c3ccccc3)noc2C)s1	-28%	-2%	u	32µM*	x	-23%
COc1cc(OC)c(OC)cc1/C=N/Nc1nc2ccccc2[nH]1	-28%	-12%	21%	1%	-8%	43%
